# From PubChem
# FEN1 inhibitor: inhibitors of human flap endonuclease 1 | P39748 | Recombinant FEN1 flap cleavage, fluorescence, 15 min | 390,000 compounds, 0.35% hits | Potency, µM (top dose mostly 114 µM), for inactives: top-dose activity change, negative = inhibition, usual class: inhibitors; note: potency is the fitted concentration of half-maximal effect; nearly all actives have a fitted effect of over 65% in size
#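 Potency values derive from four-parameter Hill fits of normalized qHTS data. The reaction used 10 nM FEN1 preincubated 15 min at room temperature with compound, then 50 nM DNA substrate, read at 0 and 15 min.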
# RECQ1 inh-1: inhibitors of human RECQ1 DNA helicase. P46063. Potency, µM (series often up to 57.3 µM), for the others: at the highest dose activity, negative = inhibition, usual class: inhibitors. RECQ1 DNA unwinding, red fluorescence kinetic read. AID 2549. 240,000 compounds, 0.54% hits;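 note: potency is the fitted concentration of half-maximal effect; plate controls were vehicle for no effect and no enzyme for full effect; nearly all actives have a fitted effect of over 30% in size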
# Target sequence (P46063 whole entry, looked up): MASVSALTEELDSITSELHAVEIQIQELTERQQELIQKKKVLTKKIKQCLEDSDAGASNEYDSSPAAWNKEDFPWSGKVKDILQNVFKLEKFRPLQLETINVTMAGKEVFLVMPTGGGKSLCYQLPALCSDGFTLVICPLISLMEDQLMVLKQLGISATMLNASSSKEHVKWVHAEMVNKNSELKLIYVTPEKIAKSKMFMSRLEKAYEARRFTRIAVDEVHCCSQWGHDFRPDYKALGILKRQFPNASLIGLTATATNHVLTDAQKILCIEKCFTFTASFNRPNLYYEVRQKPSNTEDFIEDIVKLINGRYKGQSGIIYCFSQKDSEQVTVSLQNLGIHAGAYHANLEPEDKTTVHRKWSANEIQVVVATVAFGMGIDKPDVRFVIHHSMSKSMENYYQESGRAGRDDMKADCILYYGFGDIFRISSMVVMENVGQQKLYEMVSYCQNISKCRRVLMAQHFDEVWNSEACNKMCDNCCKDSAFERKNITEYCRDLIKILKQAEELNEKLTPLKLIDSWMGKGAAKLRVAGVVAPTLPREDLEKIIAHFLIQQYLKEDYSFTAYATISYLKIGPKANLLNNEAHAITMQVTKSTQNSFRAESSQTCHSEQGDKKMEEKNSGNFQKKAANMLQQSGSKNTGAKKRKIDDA
#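 50 nM RECQ1T1 preincubated 15 min with compound in Tris pH 8.0 buffer with MgCl2, DTT, Tween-20 and 2.5 ug/ml poly(dI-dC); started with 200 nM TAMRA/BHQ-2 forked duplex and 2 mM ATP. Unwinding read as fluorescence (525/598 nm), two reads 2 h apart.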
# GCN5L2 inh: blocks human GCN5L2 histone acetyltransferase; GCN5L2 HAT assay, ThioGlo1 CoA-SH fluorescence; Potency, µM (top dose mostly 58.9 µM), without a hit: at the top dose activity change, negative = inhibition, hits mostly inhibitors; 390,000 compounds, 0.21% hits; AID 504327; note: potency is the fitted concentration of half-maximal effect
#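 Enzyme at 20nM final was mixed with library compounds for 15 min at room temperature. Peptide H3(1-25) at 75uM, acetyl-CoA at 70uM and ThioGlo1 at 50uM were then added. Plates were read immediately and after 20 min (Ex340nm/Em540nm).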
# PI5P4K alpha inh: inhibitors of human PI5P4K alpha; PI5P4Kalpha enzyme, ADP-Glo luminescence, 60 min; hits give low values; max response, %; 330,000 compounds, 1.2% hits; active = max response of -50% or lower; inconclusive = between -30% and -50%; inactive = -30% or higher; note: value at the top dose of about 77 µM
#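 Controls without substrate or without enzyme flank wells where PI5P4Kalpha converts substrate using 5 microM ATP (final). Incubation lasts 60 minutes at room temperature; ADP formed is read by ADP-Glo luminescence.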
# APE1 inh-1: APE1 (human) endonuclease inhibition. AID 2517. Potency, µM (doses to about 65.8 µM), for the others: at the top dose activity change, negative = inhibition, hits mostly inhibitors. P27695. recombinant APE1, TAMRA/BHQ-2 abasic DNA cleavage fluorescence. 350,000 compounds, 0.35% hits;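 note: potency is the fitted concentration of half-maximal effect; plate controls were vehicle for no effect and reference inhibitor for full effect; nearly all actives have a fitted effect of over 55% in size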
#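 Kinetic fluorescence read (525 ex/598 em nm, three reads 60 s apart) of AP-site incision; signal = third minus first read. Enzyme 0.75 nM, dual-labelled THF duplex 50 nM, compound preincubation 15 min RT.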
# BLM inh-1: inhibitors of human Bloom syndrome helicase BLM. recombinant BLM DNA unwinding, fluorescence dequenching. Potency, µM (top dose mostly 56.1 µM), without a hit: at the top dose activity change, negative = inhibition, actives largely listed as inhibitors. 350,000 compounds, 0.2% hits. AID 2528;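 note: potency is the fitted concentration of half-maximal effect; plate controls were vehicle for no effect and no enzyme for full effect; nearly all actives have a fitted effect of over 35% in size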
# APE1 dye cs: DNA dye displacement counter-screen activity; shares compounds with APE1 inh-1; DNA fluorescent dye displacement counterscreen, fluorescence; Potency, µM (doses to about 28.5 µM), for inactives: top-dose activity change, negative = inhibition, actives largely listed as inhibitors; 480 compounds, 7% hits; AID 2564;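 note: loss of thiazole orange fluorescence as the dye is displaced from duplex DNA; potency is the fitted concentration of half-maximal effect; 0% = ThO with dsDNA and no compound and -100% = ThO without dsDNA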
# EndoIV counter: blocks E. coli endonuclease IV DNA cleavage; E. coli Endo IV, fluorogenic AP-site DNA cleavage; Potency, µM (titrated, usually from 27.1 µM), for the others: at the highest dose activity change, negative = inhibition, actives largely listed as inhibitors; shares compounds with APE1 inh-1; AID 2565; 560 compounds, 4% hits;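 note: potency is the fitted concentration of half-maximal effect; plate controls were uninhibited enzyme wells for no effect and no enzyme buffer wells for full effect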
# APE1 inh-2: confirmation of inhibitors of human APE1 endonuclease. 750 compounds, 44% hits. purified APE1, fluorogenic abasic-site DNA cleavage. AID 2572. Potency, µM (doses to about 57.1 µM), without a hit: top-dose activity change, negative = inhibition, usual class: inhibitors. shares compounds with APE1 inh-1; note: potency is the fitted concentration of half-maximal effect; nearly all actives have a fitted effect of over 30% in size
# APE1 FP inh: displaces DNA from human APE1 in FP assay; shares compounds with APE1 inh-1; APE1 binding to TAMRA-labelled double-stranded DNA, fluorescence polarization displacement; Potency, µM (doses to about 28.5 µM), for the others: at the top dose activity, negative = inhibition, actives largely listed as inhibitors; 480 compounds, 7% hits; note: potency is the fitted concentration of half-maximal effect
# BLM inh-2: confirmation of inhibitors of human Bloom syndrome helicase BLM | BLM DNA unwinding, fluorescence quenching, biochemical | Potency, µM, without a hit: max response, negative = inhibition, most hits filed as inhibitors | AID 2585 | shares compounds with BLM inh-1 | 220 compounds, 40% hits;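 note: strand separation dequenches TAMRA so unwinding raises red fluorescence; potency is the fitted concentration of half-maximal effect; series mostly up to about 69 µM; nearly all actives have a fitted effect of over 45% in size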
# RECQ1 conf: confirmation of human RECQ1 helicase inhibitors | shares compounds with RECQ1 inh-1 | RECQ1 helicase DNA unwinding, fluorescence | Potency, µM (top dose mostly 229 µM), inactives show top-dose activity change, negative = inhibition, usual class: inhibitors | 610 compounds, 28% hits | AID 2708; note: potency is the fitted concentration of half-maximal effect; nearly all actives have a fitted effect of over 45% in size
# RECQ1 ADP FP: displaces ADP in a fluorescence polarization counter-screen for RECQ1 hits. 530 compounds, 27% hits. ADP fluorescence polarization displacement counterscreen. shares compounds with RECQ1 inh-1. Potency, µM (doses to about 228 µM), for inactives: at the top dose activity change, negative = inhibition, most hits filed as inhibitors; note: potency is the fitted concentration of half-maximal effect; nearly all actives have a fitted effect of over 45% in size
# RECQ1 inh-2: RECQ1 helicase inhibition confirmed, round 2; shares compounds with RECQ1 inh-1; recombinant RECQ1 DNA unwinding, red fluorescence; AID 504841; 1,100 compounds, 15% hits; Potency, µM (series often up to 119 µM), inactives show top-dose activity, negative = inhibition, actives largely listed as inhibitors; note: potency is the fitted concentration of half-maximal effect; nearly all actives have a fitted effect of over 50% in size
# Active calls of the source: *; i = inactive; ? = inconclusive; . = no result shown; [ ] = remark or other dose. Only some compounds are listed: those with a hit (about 1.5% of all), similar ones and a draw of the others. Unless noted, calls come from the whole dose curve; as a rule, active = well fitted curve in the direction sought with a large enough effect; inconclusive = small, poorly fitted or top-dose-only effect, or another doubt; inactive = no such curve, though single readings can be large; an effect the other way counts as inactive or inconclusive. Unless noted, % is set by controls: 0 for no effect and ±100 for the full control effect.
SMILES,FEN1 inhibitor,RECQ1 inh-1,GCN5L2 inh,PI5P4K alpha inh,APE1 inh-1,BLM inh-1,APE1 dye cs,EndoIV counter,APE1 inh-2,APE1 FP inh,RECQ1 conf,RECQ1 ADP FP,RECQ1 inh-2,others
CSc1nc(N)c2ncn([C@@H]3O[C@H](COP(=O)(O)OP(=O)(O)O)C(O)[C@H]3O)c2n1 (stereo partly drawn),.,.,-17%,.,.,.,.,.,.,.,.,.,.,
C[C@@]1(C(=O)O)NCCc2cc(O)c(O)cc21,.,2.5µM*,?,.,1.8µM*,8.9µM*,-12%[57.1 µM],161%[57.1 µM],-2%,20%[57.1 µM],-58%,?,.,
CN(C)c1ccc(/C=C2\C=Nc3ccccc32)cc1,-9%,.,.,.,.,.,.,.,.,.,.,.,.,
O=C(NN1C(=O)C2CC=C(Cl)CC2C1=O)c1ccncc1 (stereo not drawn),-2%,13µM*,2%,?,?,-14%,.,.,-18%,.,32µM*,?,13µM*,
CC1CC=CC2C1C(=O)N(Cc1ccccc1)C2c1ccc2ccccc2c1Br (stereo not drawn),-16%,i,.,.,-6%,-9%,.,.,.,.,.,.,.,
O=C1CC(c2ccccc2)Oc2cc(O)cc(O)c21 (stereo not drawn),11%,i,-14%,-12,?,-5%,.,.,.,.,.,.,.,
O=C(OCC1OC(OC(=O)c2cc(O)c(O)c(OC(=O)c3cc(O)c(O)c(O)c3)c2)[C@@H](OC(=O)c2cc(O)c(O)c(OC(=O)c3cc(O)c(O)c(O)c3)c2)C(OC(=O)c2cc(O)c(O)c(OC(=O)c3cc(O)c(O)c(O)c3)c2)C1OC(=O)c1cc(O)c(O)c(OC(=O)c2cc(O)c(O)c(O)c2)c1)c1cc(O)c(O)c(OC(=O)c2cc(O)c(O)c(O)c2)c1 (stereo partly drawn),.,0.032µM*,3.5µM*,.,.,0.071µM*,.,5µM*,0.0032µM*,.,1.1µM*,?,.,
Cc1ccc(/C=C2/C(=O)c3ccc(C(=O)O)cc3C2=O)o1,25µM*,7.1µM*,-3%,-62*,8.9µM*,75%,.,.,?,.,24%[114 µM],45µM*,.,
CC(C)CC(NC(=O)NC(CCC(=O)O)C(=O)O)C(=O)O (stereo not drawn),.,-9%,12%,.,?,1%,.,.,.,.,.,.,.,
Cc1cc(O)c(Oc2cc(C)cc(O)c2O)c(O)c1,50µM*,13µM*,-8%,?,10µM*,-4%,5%,77%,?,6%,.,.,?,
O=C1SC(SCc2ccccc2)=N/C1=C\c1ccco1,?,?,.,.,?,-5%,?,-10%,?,5%,.,.,?,
COc1ccccc1C1CN(c2ccccc2)N=C1c1cccs1 (stereo not drawn),-16%,-9%,0%,.,1%,-7%,.,.,?,.,.,.,.,
CCn1c(CSc2nc3ccccc3s2)nnc1SCC(=O)c1ccc(O)c(O)c1,-10%,7.9µM*,-8%,.,18µM*,-11%,?,151%,?,8%,14%[114 µM],?,?,
CC1(C)SC2C(N3C(=O)C(c4ccccc4)NC3(C)C)C(=O)N2C1C(=O)O (stereo not drawn),.,14µM*,1%,.,.,-7%,-8%[57.1 µM],14%[57.1 µM],?,?,89µM*,32µM*,.,
COc1cc2c(ccc3cc(OC)c(OC)c(O)c32)cc1O,22µM*,11µM*,-16%,-106*,0.71µM*,25µM*,?,?,0.63µM*,?,40µM*,50µM*,.,
COc1cccc(/C=C/c2ccnc3ccccc23)c1OC,-16%,.,.,.,.,.,.,.,.,.,.,.,.,
CCn1c(SCC(=O)c2ccc(O)c(O)c2)nnc1-c1ccccc1,4%,-22%,-8%,-16,?,-15%,.,.,.,.,.,.,.,
Cc1ccc2nc(N)[nH]c(=O)c2c1Sc1ccncc1,.,.,-13%,.,.,-2%,.,.,.,.,.,.,.,
CCOC(=O)C1Nc2ccc(C)cc2C2C=CCC12 (stereo not drawn),-11%,.,.,?,.,.,.,.,.,.,.,.,.,
O=C1/C(=C/c2ccc(O)c(O)c2)Oc2cc(O)ccc21,?,?,-16%,-64*,?,-15%,-5%,177%,?,27%,.,.,56µM*,
O=C(CCCN1C(=O)/C(=C/c2ccco2)SC1=S)Nc1cccc(C(=O)O)c1,?,8.9µM*,-11%,-60*,7.9µM*,?,1%,106%,?,-9%,71µM*,0%[91.9 µM],.,
C[C@H]1[C@@H](OC(=O)CCC(=O)O)OC2OC3(C)CC[C@H]4[C@H](C)CC[C@@H]1[C@@]24OO3 (stereo partly drawn),.,.,4%,.,.,2%,.,.,.,.,.,.,.,
CCn1c(SCC(=O)c2ccc(O)c(O)c2)nnc1-c1ccccc1OC,2%,14µM*,-3%,-17,?,-5%,4%,90%,?,2%,.,.,2µM*,
NNC(=O)c1cc(O)c(O)c(O)c1,22µM*,3.2µM*,-3%,-17,0.89µM*,?,3%,164%,4µM*,5%,8%[114 µM],-11%[91.9 µM],.,
